ERa coact inh: ERα–SRC-1 coactivator interaction inhibitors, primary screen, biochemical, TR-FRET, ERα LBD, estradiol-bound; TR-FRET ER-alpha LBD / SRC-1 peptide; inhibition, % at 25.6 µM; 1.7% of 86,000 active; in the data active means inhibition above about 50%
Target sequence (P03372 whole entry, looked up, the tested form may be a part): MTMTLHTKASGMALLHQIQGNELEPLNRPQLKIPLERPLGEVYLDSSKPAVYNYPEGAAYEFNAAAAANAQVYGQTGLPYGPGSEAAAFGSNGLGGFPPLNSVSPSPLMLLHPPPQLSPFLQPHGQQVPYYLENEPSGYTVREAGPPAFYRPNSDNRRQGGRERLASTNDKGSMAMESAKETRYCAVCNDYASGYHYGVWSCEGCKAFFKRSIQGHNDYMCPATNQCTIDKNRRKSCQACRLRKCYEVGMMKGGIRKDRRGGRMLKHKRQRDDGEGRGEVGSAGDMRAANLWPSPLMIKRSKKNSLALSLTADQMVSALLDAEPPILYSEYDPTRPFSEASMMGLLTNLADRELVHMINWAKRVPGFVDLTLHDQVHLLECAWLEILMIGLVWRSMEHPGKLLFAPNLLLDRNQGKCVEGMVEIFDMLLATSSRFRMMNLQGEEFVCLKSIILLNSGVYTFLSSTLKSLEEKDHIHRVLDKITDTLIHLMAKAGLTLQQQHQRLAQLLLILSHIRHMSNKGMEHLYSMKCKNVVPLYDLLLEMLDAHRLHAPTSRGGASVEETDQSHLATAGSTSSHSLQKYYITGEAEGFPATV
ERb coact inh: inhibitors of ERβ-SRC1 coactivator interaction, primary screen, biochemical, TR-FRET, ERβ LBD, SRC-1 peptide; Estrogen receptor beta (Homo sapiens), Q92731; TR-FRET ER-beta LBD / SRC1-Cy5 peptide binding; receptor agonist-loaded with 1 µM estradiol; inhibition, % at 25.6 µM; 1.3% of 86,000 active; AID 633, 2007;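 active means compounds whose percent inhibition of the receptor-coactivator binding signal exceeds about 50% in the single-dose screen, limit read from the data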
MMP13 inh: human MMP13 inhibitors, primary screen, biochemical, FRET peptide cleavage | MMP-13 fTHP FRET cleavage, Mca fluorescence | inhibition, % at 4 µM | AID 570, 2006 | Collagenase 3 (Homo sapiens), P45452 | 0.07% of 65,000 active;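 active means inhibition above the mean of compound-free control plate wells plus 3 SD, cut at about 14% in these data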
Smad3 inh: Smad3/FoxH1 peptide binding inhibitors, primary screen, biochemical, TR-FRET. Mothers against decapentaplegic homolog 3 (Homo sapiens), P84022. TR-FRET Smad3/Dy647-FoxH1 peptide binding, europium anti-His. inhibition, % at 25 µM. 0.29% of 88,000 active. AID 630, 2007;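 active means compounds that reduce the energy-transfer binding signal between the protein and its labelled peptide by more than half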
ERa coact pot: enhancers of ERα–SRC-1 coactivator binding, primary screen, biochemical, TR-FRET, ERα LBD, low estradiol. 1.3% of 86,000 active. Estrogen receptor (Homo sapiens), P03372. coactivator binding (% of control), % at 25.6 µM. AID 639, 2007. TR-FRET ERalpha-LBD/SRC-Cy5 coactivator binding, 2 h; 100 = basal binding, no effect; in the data active means activity above about 200%;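 further: binding measured in presence of low estradiol as agonist stimulus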
MT1-MMP txn act: MT1-MMP promoter reporter activation – cell-based, luciferase luminescence, primary screen. HT1080 MT1-MMP promoter luciferase reporter, overnight; active compounds read high. activation factor at 10 µM. 0.16% of 86,000 active;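 active means activation factor of at least 2 for MT1-MMP transcription at 10 µM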
Of the large screens only hits and unclear results are named; the others gave an inactive call; [ ] = another dose, or the depositor's remark. Shown are actives, neighbours in structure and some others; about 3.5% of the full set was active somewhere.

CCOc1cc(N2CCOCC2)c(OCC)cc1NC(=O)c1cc(-c2ccco2)nc2ccccc12	ERa coact inh 75
Cn1c(=O)[nH]c(=O)c2c1nc(CN1CCN(c3ccc(F)cc3)CC1)n2CCc1ccccc1	ERa coact pot 399[fluorescence artefact?]
Cn1c(SCC(=O)Nc2sc3c(c2C#N)CCC3)nnc1C1COc2ccccc2O1 (centres undefined)	ERa coact inh 65.6[fluorescence artefact?]
Nc1c(C(=O)NCc2ccco2)sc2nc3c(cc12)C(=O)CCC3	ERa coact inh 82.4[fluorescence artefact?], ERb coact inh 85.1[fluorescence artefact?]
Cc1cc2cc(CNC(=O)c3ccc(S(=O)(=O)N4CCCC4)cc3)ccc2n1C	ERa coact pot 293.0[fluorescence artefact?] (no result: MMP13 inh, MT1-MMP txn act)
C=CCn1c(=O)c2ccccc2n2c(SCC(=O)c3ccccc3)nnc12	none
O=C(Nc1ccc(Nc2ccccc2)cc1)c1ccc(Br)o1	none
Cc1ccc(OCCSc2ncnc3nc[nH]c23)cc1	none (no result: MMP13 inh)
O=C(COC(=O)c1ccco1)NCc1ccco1	none
O=C(Nc1nc(-c2ccco2)c(-c2ccco2)s1)C1CC(=O)N(c2ccc3c(c2)OCCO3)C1 (centres undefined)	ERb coact inh 70.5[fluorescence artefact?]
O=S(=O)(N1CCCCC1)N1CCN(CC(O)COc2ccc3cc(Br)ccc3c2)CC1 (centres undefined)	ERa coact pot 253 (no result: MMP13 inh)
O=C(NCCN1CCCCCC1)C1CCC(CNS(=O)(=O)c2cccc3cccnc23)CC1 (centres undefined)	ERa coact inh 60[fluorescence artefact?]
Cc1c(C(=O)N2CCOCC2)oc2c1C(=O)CC(C)(C)C2	none
CCOC(=O)N1CCC(NC(=O)CCc2nc(-c3ccc(C)cc3)no2)CC1	none
Cc1sc2ncnc(NCc3ccco3)c2c1C	ERa coact inh 58, ERb coact inh 54
O=S(=O)(c1cccc(-c2nc3ccccc3s2)c1)N1CCOCC1	ERb coact inh 68 (no result: MMP13 inh)
COc1ccc(-c2nn(C)c(=O)c3ccccc23)cc1NS(C)(=O)=O	none
COc1ccc(Nc2nc(C)c3ccccc3n2)cc1	MT1-MMP txn act 2.1
O=C(NCc1ccccc1)c1ccc(=O)[nH]n1	none
Cc1cccc2cc(C(c3nnnn3C(C)(C)C)N(Cc3ccco3)CC3CCCO3)c(=O)[nH]c12 (centres undefined)	ERa coact inh 57, ERb coact inh 66[fluorescence artefact?] (no result: MMP13 inh)
O=C(CSc1ncnc2c1oc1ccccc12)Nc1ccccc1C(F)(F)F	ERa coact pot 720.7[fluorescence artefact?]
O=C(OCn1nnc2ccccc2c1=O)c1cn(-c2ccccc2)nc1-c1cccnc1	ERa coact inh 67.7
COc1ccc(C(=O)CSc2nnc(-c3ccccn3)n2Cc2ccco2)cc1	ERa coact pot 270.9[fluorescence artefact?]
CCc1nnc(NC(=O)CSc2nnc(Cc3cccn3C)n2CCOC)s1	none
COc1ccc(N2CCN(C(=O)CC3NC4CCCCC4NC3=O)CC2)cc1 (centres undefined)	none (no result: ERa coact inh, ERb coact inh, Smad3 inh, ERa coact pot)
CCN1CCN(C(=O)c2cc3c(=O)oc4ccc(C)cc4c3s2)CC1	none
COc1ccc2[nH]c(=O)c(CN(C3CCCCC3)C(c3nnnn3Cc3ccco3)C(C)C)cc2c1 (centres undefined)	ERa coact pot 201.3
COC(=O)C1=C(N)c2ccccc2C1(C#N)c1ccccc1 (centres undefined)	none (no result: MMP13 inh)
CCc1ccc(Cn2nnc(C(=O)Nc3cccc(C)c3)c2N)cc1	none
CC(=O)Nc1ccc(S(=O)(=O)NC(C(=O)O)C(C)C)cc1 (centres undefined)	ERb coact inh 65.8[fluorescence artefact?] (no result: MMP13 inh)
O=c1oc2c3c4c(cc2s1)CCCN4CCC3	ERa coact inh 72[fluorescence artefact?], ERb coact inh 68[fluorescence artefact?] (no result: MMP13 inh)
Fc1cccc(Cl)c1/C=N/N=C1c2ccccc2-c2ccccc21	Smad3 inh 59.0 (no result: ERa coact inh, ERb coact inh, MMP13 inh, ERa coact pot, MT1-MMP txn act)
O=C(COC(=O)c1ccccc1Oc1ccccc1)NCc1ccco1	ERa coact inh 64
Cc1ccc2c(Cl)cc(Cl)c(OCC(=O)NC(=O)NCc3ccco3)c2n1	none
Cc1n[nH]c(C)c1CCc1nc2c3ccccc3nc(SCC(N)=O)n2n1	none
CC1(C)Cc2ccccc2-c2nnc(SCC(=O)Nc3nc4ccccc4s3)n21	ERa coact inh 56[fluorescence artefact?]
Cc1ccc(C(=O)ONc2ccc(N=NC(=O)c3ccccc3O)cc2)cc1	ERa coact inh 72.3, ERb coact inh 52.1 (no result: MMP13 inh)
O=C(Oc1ccc2c(c1)OCO2)c1cc2c(s1)CCC2	ERa coact inh 93[fluorescence artefact?], ERb coact inh 83
OC1(C(O)(c2ccc(-c3ccccc3)cc2)c2ccc(-c3ccccc3)cc2)CCCCC1	none (no result: ERa coact inh, ERb coact inh, MMP13 inh, ERa coact pot, MT1-MMP txn act)
Cc1[nH]c2ccccc2c1C1(O)C(=O)N(Cc2ccc3c(c2)OCO3)c2ccccc21 (centres undefined)	none
CCn1ccnc1C(O)c1cccc(OC)c1 (centres undefined)	none
O=C(Nc1ccc(-n2nncc2-c2ccco2)cc1)c1ccc(F)cc1	none
Cc1ccc2[nH]c3nc(SCCN4CCOCC4)nnc3c2c1	none
CCn1c2ccccc2c2cc(NC(=O)CSc3nnc(-c4ccc(OC)cc4)n3N)ccc21	ERa coact inh 68 (no result: MMP13 inh)
c1ccc2oc(CCc3nc4ccccc4o3)nc2c1	none
Cc1ccc(CSc2nnc(-c3ccc(S(=O)(=O)N4CCCC4)cc3)o2)cc1	none
CN(CC(=O)Nc1sccc1C#N)C1CCCCC1	ERa coact inh 79.2[fluorescence artefact?], ERb coact inh 60.1[fluorescence artefact?]
COc1ccc(OC)c(/C=N/c2oc(-c3ccco3)c(-c3ccco3)c2C#N)c1	ERa coact inh 62.1, ERb coact inh 72.7
Cc1ccc(-n2c(SCC(=O)NCc3ccco3)nc3sc(C)c(C)c3c2=O)cc1	none
Cc1ccc2c(Cl)cc(Cl)c(OCC(=O)NCc3ccco3)c2n1	ERa coact inh 93.3[fluorescence artefact?], ERb coact inh 83.9 (no result: MMP13 inh)
Cc1c(/C=N/n2cnnc2)c2ccccc2n1CCOc1ccc(Cl)cc1	ERa coact inh 53
COc1ccc(OC)c(NC(=O)CCN2CCCCCC2)c1	ERa coact inh 51[fluorescence artefact?] (no result: MMP13 inh)
N#Cc1ccsc1NC(=O)c1ccccn1	none
CC(C)CCNC(=O)c1cc(-c2ccco2)nc2ccccc12	none (no result: MMP13 inh)
CCOC(=O)c1[nH]c2cc3c(cc2c1NC(=O)CN1CC(C)CC(C)C1)OCO3 (centres undefined)	none
O=C1CN(C(=O)c2cccs2)c2ccccc2N1	ERa coact pot 965.9[fluorescence artefact?]
CCOc1ccc(NS(=O)(=O)c2ccc3[nH]cc(C(=O)NCC4CCCO4)c(=O)c3c2)cc1 (centres undefined)	none
CN1CCN(C(=O)C2CCC(CNS(=O)(=O)c3cccc4cccnc34)CC2)CC1 (centres undefined)	none
